# Measured values reported in PubChem BioAssay (EPA / NIEHS).
# Some structures have more than one record in an assay (separate samples or runs), and their calls can disagree. The source made the active and inactive calls. The calls were made as follows: active = hit-call score of the fitted dose curve at least 0.9, where 1 is the maximum; inactive = score below 0.9.
# Columns and labels:
# [1] = read-out: Vascular endothelial growth factor receptor 2 (Homo sapiens) (UniProt P35968); assay: BSK_4H_VEGFRII: BioMAP Diversity Plus: 4H Assay for Vascular endothelial growth factor receptor 2 (VEGFR2) Biomarker Activity (AID 2283031); conditions: primary human endothelial cells (HUVEC); actives raise or lower the signal
# How it was run: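 ELISA read-out of VEGFRII in primary human umbilical vein endothelium, taken 24 h after chemical treatment. Responses are expressed relative to DMSO, with bidirectional fitting.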
# [2] = read-out: Human Leukocyte Antigen - DR isotype (HLADR), HLA-DRA (gene 3122); assay: BSK_BE3C_HLADR: BioMAP Diversity Plus: BE3C Assay for Human Leukocyte Antigen - DR isotype (HLADR) Biomarker Activity (AID 2283032); conditions: primary human bronchial epithelial cells; actives raise or lower the signal
# How it was run: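 Chemicals are dosed onto BE3C bronchial epithelial cultures of human origin and left 24 h. HLA-DR is then measured by ELISA, and the endpoint is fitted in both directions using DMSO as the activity baseline.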
# [3] = read-out: Vascular cell adhesion molecule 1 (VCAM1), VCAM1 (gene 7412); assay: BSK_4H_VCAM1: BioMAP Diversity Plus: 4H Assay for Vascular cell adhesion molecule 1 (VCAM1) Biomarker Activity (AID 2283033); conditions: primary human endothelial cells (HUVEC); actives raise or lower the signal;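 also: cell-surface VCAM-1 protein measured by ELISA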
# How it was run: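 Chemicals are added to primary human umbilical vein endothelial cells. After 24 h, VCAM-1 levels are measured by ELISA. Values come from bidirectional fitting referenced to DMSO.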
# [4] = read-out: Interferon-gamma inducible Protein 10 (IP10), CXCL10 (gene 3627); assay: BSK_BE3C_IP10: BioMAP Diversity Plus: BE3C Assay for Interferon-gamma inducible Protein 10 (IP10) Biomarker Activity (AID 2283034); conditions: primary human bronchial epithelial cells; actives raise or lower the signal
# How it was run: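 IP-10 quantified by ELISA serves as the endpoint. Cells: primary human bronchial epithelium, read 24 h after compound addition. Activity is derived by bidirectional fitting with DMSO as negative control.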
# [5] = read-out: Monokine induced gamma interferon (MIG), CXCL9 (gene 4283); assay: BSK_BE3C_MIG: BioMAP Diversity Plus: BE3C Assay for Monokine induced gamma interferon (MIG) Biomarker Activity (AID 2283035); conditions: primary human bronchial epithelial cells; actives raise or lower the signal;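 also: MIG protein measured by ELISA in BE3C cultures after 24 h of dosing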
# How it was run: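 ELISA quantified MIG after 24 h exposure of primary bronchial epithelial cultures, analysed in both directions relative to DMSO. Cytotoxicity tracked in parallel cultures by sulforhodamine B staining.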
# [6] = read-out: Transforming growth factor beta 1 (TGFb1), TGFB1 (gene 7040); assay: BSK_BE3C_TGFb1: BioMAP Diversity Plus: BE3C Assay for Transforming growth factor beta 1 (TGFb1) Biomarker Activity (AID 2283036;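 also: TGF-b1 protein level measured by ELISA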); conditions: primary human bronchial epithelial cells; actives raise or lower the signal
# How it was run: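 Bronchial epithelial primary cells are treated with test chemical, then TGF-b1 is quantified by ELISA after 24 hours. Values derive from bidirectional fitting against DMSO, with cytotoxicity checked by SRB staining in parallel cultures.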
# [7] = read-out: Plasminogen activator inhibitor-1 (PAI1), SERPINE1 (gene 5054); assay: BSK_BE3C_PAI1: BioMAP Diversity Plus: BE3C Assay for Plasminogen activator inhibitor-1 (PAI1) Biomarker Activity (AID 2283037); conditions: primary human bronchial epithelial cells; actives raise or lower the signal
# How it was run: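 Values derive from bidirectional fitting against DMSO baseline of PAI-1 levels, measured by ELISA in human bronchial epithelial cells 24 h after compound addition.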
# [8] = read-out: urokinase plasminogen activator (uPA), PLAU (gene 5328); assay: BSK_BE3C_uPA: BioMAP Diversity Plus: BE3C Assay for urokinase plasminogen activator (uPA) Biomarker Activity (AID 2283038); conditions: primary human bronchial epithelial cells; actives raise or lower the signal;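 also: uPA protein level quantified by ELISA in cell cultures; uPA read one day after compound addition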
# How it was run: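 Bronchial epithelial cells (human, primary); chemical 24 h; uPA by ELISA; bidirectional fit vs DMSO. SRB (0.1%, after 10% TCA fixation, 560 nm) in parallel cultures for cytotoxicity.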
# [9] = read-out: Urokinase-type plasminogen activator receptor (uPAR), PLAUR (gene 5329); assay: BSK_BE3C_uPAR: BioMAP Diversity Plus: BE3C Assay for Urokinase-type plasminogen activator receptor (uPAR) Biomarker Activity (AID 2283039); conditions: primary human bronchial epithelial cells; actives raise or lower the signal;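 also: uPAR protein level measured by ELISA on the cells; cells exposed to compound for one day before measurement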
# How it was run: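 Steps: dose human primary bronchial epithelial cells, incubate 24 h, measure uPAR by ELISA, then fit gain- or loss-of-signal response bidirectionally relative to DMSO.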
# [10] = read-out: Interleukin-6 (IL6), IL6 (gene 3569); assay: BSK_CASM3C_IL6: BioMAP Diversity Plus: CASM3C Assay for Interleukin-6 (IL6) Biomarker Activity for (AID 2283040); conditions: primary human coronary artery smooth muscle cells; actives raise or lower the signal
# [11] = read-out: Tissue plasminogen activator (tPA), PLAT (gene 5327); assay: BSK_BE3C_tPA: BioMAP Diversity Plus: BE3C Assay for Tissue plasminogen activator (tPA) Biomarker Activity (AID 2283041); conditions: primary human bronchial epithelial cells; actives raise or lower the signal;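 also: tPA level quantified by ELISA one day after compound addition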
# How it was run: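 Gain- or loss-of-signal in tPA, measured by ELISA, derived by bidirectional fitting against DMSO. Cells: human primary bronchial epithelial; read at 24 h after chemical dosing.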
# [12] = read-out: Interleukin-8 (IL8), CXCL8 (gene 3576); assay: BSK_CASM3C_IL8: BioMAP Diversity Plus: CASM3C Assay for Interleukin-8 (IL8) Biomarker Activity (AID 2283042); conditions: primary human coronary artery smooth muscle cells; actives raise or lower the signal;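 also: IL-8 protein level quantified by ELISA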
# [13] = read-out: Human Leukocyte Antigen - DR isotype (HLADR), HLA-DRA (gene 3122); assay: BSK_CASM3C_HLADR: BioMAP Diversity Plus: CASM3C Assay for Human Leukocyte Antigen - DR isotype (HLADR) Biomarker Activity (AID 2283043); conditions: primary human coronary artery smooth muscle cells; actives raise or lower the signal;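 also: cell-surface HLA-DR protein level quantified by ELISA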
# [14] = read-out: Macrophage colony-stimulating factor (MCSF), CSF1 (gene 1435); assay: BSK_CASM3C_MCSF: BioMAP Diversity Plus: CASM3C Assay for Macrophage colony-stimulating factor (MCSF) Biomarker Activity (AID 2283044); conditions: primary human coronary artery smooth muscle cells; actives raise or lower the signal;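 also: M-CSF protein amount quantified by ELISA after 24 h exposure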
# [15] = read-out: Low-density lipoprotein receptor (LDLR), LDLR (gene 3949); assay: BSK_CASM3C_LDLR: BioMAP Diversity Plus: CASM3C Assay for Low-density lipoprotein receptor (LDLR) Biomarker Activity (AID 2283045); conditions: primary human coronary artery smooth muscle cells; actives raise or lower the signal;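 also: LDLR protein level on the cell surface quantified by ELISA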
# [16] = read-out: Monocyte Chemoattractant Protein-1 (MCP1), CCL2 (gene 6347); assay: BSK_CASM3C_MCP1: BioMAP Diversity Plus: CASM3C Assay for Monocyte Chemoattractant Protein-1 (MCP1) Biomarker Activity (AID 2283046); conditions: primary human coronary artery smooth muscle cells; actives raise or lower the signal;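 also: MCP-1 level quantified by ELISA 24 h after dosing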
# [17] = BSK_CASM3C_Proliferation: Cell Proliferation Assessment in the BioMAP Diversity Plus: CASM3C Assay (AID 2283047); conditions: primary human coronary artery smooth muscle cells;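 also: sulforhodamine B total protein stain as relative cell number at 560 nm; sub-confluent cells exposed 48 h before staining; fitted both ways against DMSO so gain or loss of cell number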
# [18] = read-out: Monokine induced gamma interferon (MIG), CXCL9 (gene 4283); assay: BSK_CASM3C_MIG: BioMAP Diversity Plus: CASM3C Assay for Monokine induced gamma interferon (MIG) Biomarker Activity (AID 2283048); conditions: primary human coronary artery smooth muscle cells; actives raise or lower the signal;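 also: MIG protein level measured by ELISA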
# [19] = read-out: serum amyloid A (SAA), SAA1 (gene 6288); assay: BSK_CASM3C_SAA: BioMAP Diversity Plus: CASM3C Assay for serum amyloid A (SAA) Biomarker Activity (AID 2283049); conditions: primary human coronary artery smooth muscle cells; actives raise or lower the signal;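 also: SAA protein level quantified by ELISA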
# [20] = BSK_CASM3C_SRB: Viability Assessment in the BioMAP Diversity Plus: CASM3C Assay (AID 2283050); conditions: primary human coronary artery smooth muscle cells;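 also: total protein by SRB staining as cytotoxicity measure in parallel cultures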
compound,measurement,setting,value
CCSC(C)CC1CC(=O)C(C(CC)=NOC/C=C/Cl)=C(O)C1 (stereo unspecified),outcome,[1],inactive
same,outcome,[2],inactive
same,outcome,[3],inactive
same,outcome,[4],inactive
same,outcome,[5],inactive
same,outcome,[6],inactive
same,outcome,[7],inactive
same,outcome,[8],inactive
same,outcome,[9],inactive
same,outcome,[10],inactive
same,outcome,[11],inactive
same,outcome,[12],inactive
same,outcome,[13],inactive
same,outcome,[14],inactive
same,outcome,[15],inactive
same,outcome,[16],inactive
same,outcome,[17],inactive
same,outcome,[18],inactive
same,outcome,[19],inactive
same,outcome,[20],inactive
ClC1(Cl)C2(Cl)C3(Cl)C4(Cl)C(Cl)(Cl)C5(Cl)C3(Cl)C1(Cl)C5(Cl)C24Cl (stereo unspecified),outcome,[1],inactive
same,outcome,[2],inactive
same,outcome,[3],inactive
same,outcome,[4],inactive
same,outcome,[5],inactive
same,outcome,[6],inactive
same,outcome,[7],inactive
same,outcome,[8],inactive
same,outcome,[9],inactive
same,outcome,[10],inactive
same,outcome,[11],inactive
same,outcome,[12],inactive
same,outcome,[13],inactive
same,outcome,[14],inactive
same,AC50,[15],1.14 µM (active)
same,outcome,[16],inactive
same,outcome,[17],inactive
same,outcome,[18],inactive
same,outcome,[19],inactive
same,outcome,[20],inactive
CC1(C)Cc2cccc(O)c2O1,outcome,[1],inactive
same,outcome,[2],inactive
same,outcome,[3],inactive
same,outcome,[4],inactive
same,outcome,[5],inactive
same,outcome,[6],inactive
same,outcome,[7],inactive
same,outcome,[8],inactive
same,outcome,[9],inactive
same,outcome,[10],inactive
same,outcome,[11],inactive
same,outcome,[12],inactive
same,outcome,[13],inactive
same,outcome,[14],inactive
same,outcome,[15],inactive
same,outcome,[16],inactive
same,outcome,[17],inactive
same,outcome,[18],inactive
same,outcome,[19],inactive
same,outcome,[20],inactive
CN(C)N=O,outcome,[1],inactive
same,outcome,[2],inactive
same,outcome,[3],inactive
same,outcome,[4],inactive
same,outcome,[5],inactive
same,outcome,[6],inactive
same,outcome,[7],inactive
same,outcome,[8],inactive
same,outcome,[9],inactive
same,outcome,[10],inactive
same,outcome,[11],inactive
same,outcome,[12],inactive
same,outcome,[13],inactive
same,outcome,[14],inactive
same,outcome,[15],inactive
same,outcome,[16],inactive
same,outcome,[17],inactive
same,outcome,[18],inactive
same,outcome,[19],inactive
same,outcome,[20],inactive
CC12CC1(C)C(=O)N(c1cc(Cl)cc(Cl)c1)C2=O (stereo unspecified),outcome,[1],inactive
same,outcome,[2],inactive
same,outcome,[3],inactive
same,outcome,[4],inactive
same,outcome,[5],inactive
same,outcome,[6],inactive
same,outcome,[7],inactive
same,outcome,[8],inactive
same,outcome,[9],inactive
same,outcome,[10],inactive
same,outcome,[11],inactive
same,outcome,[12],inactive
same,outcome,[13],inactive
same,outcome,[14],inactive
same,outcome,[15],inactive
same,outcome,[16],inactive
same,outcome,[17],inactive
same,outcome,[18],inactive
same,outcome,[19],inactive
same,outcome,[20],inactive
COc1cc(-c2ccc(N)c(OC)c2)ccc1N,outcome,[1],inactive
same,outcome,[2],inactive
same,outcome,[3],inactive
same,outcome,[4],inactive
same,outcome,[5],inactive
same,outcome,[6],inactive
same,outcome,[7],inactive
same,outcome,[8],inactive
same,outcome,[9],inactive
same,outcome,[10],inactive
same,outcome,[11],inactive
same,outcome,[12],inactive
same,outcome,[13],inactive
same,outcome,[14],inactive
same,outcome,[15],inactive
same,outcome,[16],inactive
same,AC50,[17],15 µM (active)
same,outcome,[17],inactive
same,outcome,[18],inactive
same,outcome,[19],inactive
same,outcome,[20],inactive
